NIH3T3 tox – Cytotoxic Profiling in NIH 3T3 Cell Line of Diverse Libraries Using Quantitative High-Throughput Screening | NIH 3T3 viability, CellTiter-Glo ATP luminescence, 48-72 h | Potency, µM (series often up to 96.7 µM), most hits filed as inhibitors | 94,000 compounds, 4.3% hits | AID 1345082, 2018; further: nearly all actives have a fitted effect of over 55% in size
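Cells were seeded at 400 per well, treated with pin-transferred compound, and kept 48 or 72 hr at 37 °C before CellTiter-Glo addition and luminescence imaging of cellular ATP.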
HEK cytotox – Cytotoxic Profiling in HEK 293 Cell Line of Diverse Libraries Using Quantitative High-Throughput Screening; HEK 293 viability, ATP luminescence (CellTiter-Glo), 48-72 h; Potency, µM (top dose mostly 115 µM), actives largely listed as inhibitors; 94,000 compounds, 6.6% hits; further: nearly all actives have a fitted effect of over 60% in size
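Viability of HEK 293 cells, plated at 250 cells/well, was judged by cellular ATP after compound treatment for 48 or 72 hr. Luminescence was imaged 10 min after CellTiter-Glo addition at room temperature.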
GPT2 inh – Primary qHTS assay for inhibitors of Glutamate pyruvate transaminase 2 (GPT2) | Potency, µM (top dose mostly 57.7 µM), most hits filed as inhibitors | 100,000 compounds, 0.25% hits | Alanine aminotransferase 2 (Homo sapiens), Q8TD30 | Recombinant GPT2, coupled pyruvate oxidase/HRP Amplex Red fluorescence; further: nearly all actives have a fitted effect of over 60% in size
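Inhibition is scored from Amplex Red fluorescence generated when pyruvate oxidase and HRP act on pyruvate released by GPT2. Reactions contain 10ng/uL enzyme, 250uM a-KG and 2mM L-alanine and run 30 min at room temperature.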
Luciferase inh – Firefly luciferase inhibition profiling of diverse chemical library using quantitative high-throughput screening. 76,000 compounds, 2.5% hits. purified P. pyralis luciferase, luminescence, biochemical. AID 1347043, 2019. Potency, µM (top dose mostly 115 µM), usual class: inhibitors. Luciferin 4-monooxygenase (Photinus pyralis), P08659; further: nearly all actives have a fitted effect of over 65% in size
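Purified 10nM P. pyralis luciferase with 10uM D-luciferin and 10uM ATP in 50mM Tris acetate pH 7.5, 10mM Mg acetate, 0.01% Tween-20, 0.05% BSA. qHTS titration; luminescence read by CCD imager.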
NPR1 antag – Natriuretic polypeptide receptor (hNpr1) antagonism - Primary qHTS; Atrial natriuretic peptide receptor 1 (Homo sapiens), P16066; HEK293 hNpr1 GloSensor cGMP, ANP-stimulated luminescence; Potency, µM (top dose mostly 46.3 µM), actives largely listed as inhibitors; 76,000 compounds, 1.6% hits; calls by dose curve; further: nearly all actives have a fitted effect of over 60% in size
Target sequence (P16066 whole entry, looked up): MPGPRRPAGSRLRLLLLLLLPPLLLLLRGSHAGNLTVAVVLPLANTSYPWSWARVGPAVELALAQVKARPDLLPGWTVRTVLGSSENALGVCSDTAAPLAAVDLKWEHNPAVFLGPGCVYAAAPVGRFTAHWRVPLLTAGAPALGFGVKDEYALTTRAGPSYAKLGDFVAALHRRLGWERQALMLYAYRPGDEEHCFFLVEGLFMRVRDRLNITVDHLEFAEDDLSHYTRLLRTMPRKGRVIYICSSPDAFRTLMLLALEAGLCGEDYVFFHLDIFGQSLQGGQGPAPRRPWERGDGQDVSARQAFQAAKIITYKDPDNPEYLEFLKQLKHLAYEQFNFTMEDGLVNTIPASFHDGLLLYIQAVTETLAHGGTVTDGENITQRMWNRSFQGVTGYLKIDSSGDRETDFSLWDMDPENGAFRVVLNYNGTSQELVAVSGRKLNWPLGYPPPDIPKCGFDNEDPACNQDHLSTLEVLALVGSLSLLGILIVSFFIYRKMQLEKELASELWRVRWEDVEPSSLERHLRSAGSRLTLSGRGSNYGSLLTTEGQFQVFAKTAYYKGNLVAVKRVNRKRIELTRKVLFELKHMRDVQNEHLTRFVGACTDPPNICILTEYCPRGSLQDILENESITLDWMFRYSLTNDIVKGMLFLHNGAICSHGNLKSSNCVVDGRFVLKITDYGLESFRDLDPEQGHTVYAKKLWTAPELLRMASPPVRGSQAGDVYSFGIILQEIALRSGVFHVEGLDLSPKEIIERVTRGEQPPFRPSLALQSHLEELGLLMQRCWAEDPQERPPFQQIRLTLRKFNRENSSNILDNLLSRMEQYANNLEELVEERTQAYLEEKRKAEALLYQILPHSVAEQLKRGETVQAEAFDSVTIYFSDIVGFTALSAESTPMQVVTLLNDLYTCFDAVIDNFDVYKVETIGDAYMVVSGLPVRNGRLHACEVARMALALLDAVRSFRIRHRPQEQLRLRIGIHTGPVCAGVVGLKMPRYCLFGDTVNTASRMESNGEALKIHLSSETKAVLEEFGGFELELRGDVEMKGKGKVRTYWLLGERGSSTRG
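HEK293 cells stably expressing human Npr1 and cGMP GloSensor pGS-40F, loaded 2 h with 2% GloSensor reagent, given compound 30 min at room temperature. Luminescence read before and 20 min after 0.1 nM hNppA.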
Of the large screens only hits and unclear results are named; the others gave an inactive call; ! = a repeat was not active. This is a sample that favours compounds with a hit; in the whole collection about 10% have one here. Unless noted, the call rests on the fitted dose curve; in most records, active means well fitted curve in the direction sought with a large enough effect; inconclusive means small, poorly fitted or top-dose-only effect, or another doubt; inactive means no such curve, though single readings can be large; an effect the other way counts as inactive or inconclusive.

CCN(CC)C(=O)N1CCC(c2noc(COc3ccc(F)cc3)n2)C1 (configuration not stated)	NIH3T3 tox inconclusive, HEK cytotox 45µM (no result: Luciferase inh, NPR1 antag)
O=C(Nc1ccc2c(N3CCCC3)ncnc2c1)c1cccc(F)c1	NIH3T3 tox inconclusive, HEK cytotox inconclusive
COc1ccc(F)cc1-c1ccc(CN2CCCCC2C(=O)NCc2ccc(Cl)cc2)cc1 (configuration not stated)	NIH3T3 tox inconclusive, HEK cytotox 14.1µM (no result: GPT2 inh, Luciferase inh, NPR1 antag)
O=C(COc1ccccc1)NC[C@H]1COCc2nc3cc(F)ccc3n21	NIH3T3 tox inconclusive, HEK cytotox 79µM, NPR1 antag inconclusive
COc1cccc(-c2cccc(C(=O)N3CCN(C(=O)NC4CCCC4)CC3)c2)c1	NIH3T3 tox inconclusive, HEK cytotox inconclusive (no result: Luciferase inh, NPR1 antag)
O=C(c1ccsc1)N1CCC2(CC1)NCCc1c2[nH]c2ccccc12	HEK cytotox inconclusive
COc1ccc(-n2nc(C3CCN(Cc4ccc(C(F)(F)F)cc4)CC3)[nH]c2=O)cc1	NIH3T3 tox inconclusive, HEK cytotox 32µM!, NPR1 antag inconclusive
CN(CC(=O)N1CCC(CCOc2ccc(F)cc2)C1)S(=O)(=O)c1cccs1 (configuration not stated)	NIH3T3 tox inconclusive, HEK cytotox 50.1µM, GPT2 inh inconclusive, NPR1 antag inconclusive
Cc1cnc(C(=O)N2c3ccccc3CC2c2nc(C3CC3)no2)cn1 (configuration not stated)	none (no result: Luciferase inh, NPR1 antag)
COc1ccccc1CCC(=O)N1CCN(c2cc(-c3ccc(Cl)cc3)[nH]n2)CC1	NIH3T3 tox 32µM, HEK cytotox inconclusive
O=C1CN(Cc2ccc(-c3cc(F)cc(F)c3)cc2)CCN1c1cc(Cl)ncn1	NIH3T3 tox inconclusive, HEK cytotox inconclusive, GPT2 inh inconclusive
c1cc(-c2nnc([C@H]3CCN(C4CCCCC4)C3)o2)ccn1	Luciferase inh inconclusive
Cc1ccc(-c2cnc([C@@H]3COCCN3CC3CC3)[nH]2)cc1	HEK cytotox 63µM
O=C(c1ccc(-c2ccc(N3CCSCC3)nc2)cc1)N1CCCCC1	NIH3T3 tox 35µM, HEK cytotox inconclusive, Luciferase inh inconclusive, NPR1 antag 10µM
CN(C)C(=O)CNC(=O)c1cccc(-c2ccc(C(F)(F)F)cc2)c1	NIH3T3 tox inconclusive, HEK cytotox 39.8µM (no result: Luciferase inh, NPR1 antag)
Cc1ccc(NC(=O)CC2CCCN(c3cnn(CC4CC4)c(=O)c3)C2)cc1 (configuration not stated)	NIH3T3 tox inconclusive
CCC(C)NC(=O)N1CC(Oc2ccc(-c3noc(COC)n3)cc2)C1 (configuration not stated)	NIH3T3 tox inconclusive, HEK cytotox inconclusive (no result: Luciferase inh, NPR1 antag)
O=C1CCN(CC(O)CC(F)(F)F)c2ccc(F)cc2CN1C1CCCC1 (configuration not stated)	HEK cytotox inconclusive (no result: GPT2 inh, Luciferase inh, NPR1 antag)
Cc1noc2c(N3CCOCC3)cc(-c3ccsc3)nc12	NIH3T3 tox 28µM, HEK cytotox inconclusive
CC(C)C(=O)N1CCC2(CC1)OCC(C(=O)NCc1ccc3c(c1)OCO3)N2C(=O)c1ccccc1 (configuration not stated)	none
CCc1nn(-c2ccc(OC)cc2)c(Oc2ccccc2F)c1CCC(=O)NC(C)C	NIH3T3 tox inconclusive, HEK cytotox inconclusive
O=C(Nc1ccc2c(N3CCOCC3)ncnc2c1)c1ccc(F)c(Cl)c1	NIH3T3 tox 35µM, HEK cytotox inconclusive
Cc1nn(CCC#N)c(C)c1[C@@H]1C=C[C@@H](NCc2ccc(C(C)C)cc2)C1	NIH3T3 tox inconclusive, HEK cytotox 70.8µM
CNC(=O)c1cc(C2CC2)nc2c1c(C1CCN([S+](=O)([O-])c3ccc(C)cc3)CC1)nn2C	NIH3T3 tox inconclusive, HEK cytotox 50µM (no result: GPT2 inh, Luciferase inh, NPR1 antag)
COc1ccc(C(=O)N2CCC3(CC2)C(=NC2CCCCC2)NC(=O)N3c2cc(F)cc(F)c2)cc1	NIH3T3 tox 31.6µM (no result: Luciferase inh, NPR1 antag)
COc1cc(N2CCC(O)CC2)ccc1Nc1nc(Nc2ccccc2S(=O)(=O)C(C)C)c2[nH]cnc2n1	GPT2 inh 18µM (no result: NIH3T3 tox, HEK cytotox, Luciferase inh, NPR1 antag)
COc1ccc(CN2CCCC3(C2)C(=NC2CCCCC2)NC(=O)N3c2cccc(OC)c2)cc1 (configuration not stated)	NIH3T3 tox inconclusive, HEK cytotox inconclusive (no result: Luciferase inh, NPR1 antag)
CCCC1CN(Cc2ccc3c(c2)OCO3)C(=O)c2ccc(C)nc2O1 (configuration not stated)	NIH3T3 tox inconclusive, HEK cytotox inconclusive (no result: Luciferase inh, NPR1 antag)
O=C(NC1CCCN(c2cc(-c3ccc(F)cc3)[nH]n2)C1)c1ccncc1 (configuration not stated)	HEK cytotox inconclusive, Luciferase inh 40µM
COc1ccc2c(c1)nc1n2[C@@H](CNCc2ccc3c(c2)OCO3)COC1	NIH3T3 tox inconclusive, HEK cytotox 56.2µM, NPR1 antag inconclusive
c1ccc(-c2nc3ccncc3[nH]2)nc1	NIH3T3 tox inconclusive, HEK cytotox 45µM!
CNC(=O)c1cc(C2CC2)nc2onc(C3CCCN3C(=O)C3CCCC3)c12 (configuration not stated)	NIH3T3 tox inconclusive (no result: GPT2 inh, Luciferase inh, NPR1 antag)
COc1ccc(-c2nnc3ccc(N(C)Cc4ccccc4)nn23)nc1	NIH3T3 tox inconclusive, HEK cytotox inconclusive
O=C(c1ccc(C(F)(F)F)cc1)N1CCN(c2ccc3nnc(-c4ccccc4)n3n2)CC1	none (no result: GPT2 inh, Luciferase inh, NPR1 antag)
O=C(Cc1c[nH]c2ncc(-c3ccccc3)cc12)Nc1ccc(N2CCOCC2)cc1	NIH3T3 tox 25µM, HEK cytotox 63µM
OCC1(CN2CCCC2)CCN(Cc2cc(F)cc(Cl)c2)CC1	NIH3T3 tox inconclusive, HEK cytotox inconclusive, GPT2 inh inconclusive
CC(C)OCCCNc1ncnc2c1CN(C1CCCNCC1)C(=O)CN2C (configuration not stated)	none (no result: Luciferase inh, NPR1 antag)
NCC1(N2CCOCC2)CCCCC1	none (no result: Luciferase inh, NPR1 antag)
COc1cccc(N2C(=O)NC(=NC3CCCCC3)C23CCCN(Cc2ccsc2)C3)c1 (configuration not stated)	NIH3T3 tox 40µM, HEK cytotox inconclusive (no result: Luciferase inh, NPR1 antag)
Cc1ccc2c(n1)OC1(CCCC1)CN(Cc1ccc3c(c1)OCO3)C2=O	NIH3T3 tox inconclusive, HEK cytotox inconclusive (no result: Luciferase inh, NPR1 antag)
O=S(=O)(c1ccc(C(F)(F)F)cc1)N1CCC(C2CCNC2)CC1 (configuration not stated)	NIH3T3 tox inconclusive, HEK cytotox 79µM
COC[C@@H]1[C@H](C(=O)NCc2cc(OC)ccc2OC)CCC(=O)N1C	NIH3T3 tox inconclusive, HEK cytotox inconclusive
Clc1ccc(CNC[C@H]2Cn3c(-c4cccc(Cl)c4)cnc3CO2)cc1	NIH3T3 tox 45µM, HEK cytotox 63µM, NPR1 antag inconclusive
CN1CCC(N2CC[C@H](c3nc4ccc(C(F)(F)F)cc4[nH]3)C2)CC1	NIH3T3 tox 89.1µM, HEK cytotox inconclusive

Screens (PubChem)
